According to publication PMC10668032, “Altered binding affinity of SIX1-Q177R correlates with enhanced WNT5A and WNT pathway effector expression in Wilms tumor”:
Over roughly 33,000 sequences, “e-score” has its median near -0.05; the highest 2% begin near 0.38. Shown is part of a subset that was picked to be rich in the highest values.

These sequences were tested against T1, SIX1-Q177R homeodomain (human, UniProt Q15475 108-198, Q177R) (assay: universal protein binding microarray; Universal all-10-mer PBM (8x60K, AMADID 030236), 300 nM GST-tagged protein, Alexa Fluor 488 anti-GST; buffer, salt, pH and temperature not stated (as in Berger); high values mean tight binding). Conditions: protein: ivt; tags: N-terminal GST; dsDNA, one strand shown.
T1 sequence: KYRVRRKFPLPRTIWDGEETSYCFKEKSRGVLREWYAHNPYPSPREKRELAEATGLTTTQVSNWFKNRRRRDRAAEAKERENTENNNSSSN
Outline: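 After in vitro transcription/translation, GST-tagged homeodomains were quantified against a recombinant GST standard curve by anti-GST western blot. They were then placed in duplicate at 300 nM final concentration on universal 'all 10-mer' protein binding microarrays of 8×60K format.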
Work on GTATCTGA yielded a binding signal of 0.236 ± 0.00609 E-score. CCCCTAGC was tested, and the binding signal was 0.177 ± 0.00211 E-score. Work on GATCAACA yielded a binding signal of 0.206 ± 0.00474 E-score. CACACACC gave a binding signal of 0.389 ± 0.0305 E-score. For AGTGGATC, the binding signal was 0.216 ± 0.0109 E-score. CACACCGG showed a binding signal of 0.418 ± 0.0186 E-score. For GCTACCAC, the binding signal was 0.181 ± 0.00856 E-score. With CAGTGTCA the binding signal was 0.4579 ± 0.00161 E-score. GTCCTACA showed a binding signal of 0.243 ± 0.0623 E-score. CTGGGTAC gave a binding signal of 0.278 ± 0.0111 E-score. With AGAGACAC the binding signal was 0.411 ± 0.00648 E-score. CACGGAGC gave a binding signal of 0.163 ± 0.00672 E-score. In the case of ACTACACC, the binding signal is reported as 0.4877 ± 0.000997 E-score. ACCAGACA showed a binding signal of 0.234 ± 0.0203 E-score. For CGGGGTCA, the binding signal was 0.269 ± 0.0255 E-score. GGTGTATA was tested, and the binding signal was 0.458 ± 0.0157 E-score. ACCAGGTG showed a binding signal of 0.217 ± 0.0167 E-score. Sequence CGGGTATA has a binding signal of 0.21 ± 0.00983 E-score. With GGATCTGA the binding signal was 0.194 ± 0.0532 E-score. CTGTACCC showed a binding signal of 0.183 ± 0.0197 E-score. Sequence ACACTCGT has a binding signal of 0.351 ± 0.0272 E-score. AACGGAGT showed a binding signal of 0.152 ± 0.031 E-score. CGTAACAC showed a binding signal of 0.4096 ± 0.00185 E-score. GCTGTGTA gave a binding signal of 0.223 ± 0.0192 E-score. Sequence ATGGTGTC has a binding signal of 0.486 ± 0.00186 E-score. Work on ACGTGTGC yielded a binding signal of 0.16 ± 0.0249 E-score. In the case of ACCACAGT, the binding signal is reported as 0.22 ± 0.00384 E-score. Sequence TAATGACA has a binding signal of 0.203 ± 0.0464 E-score. GTGTGCTA showed a binding signal of 0.321 ± 0.0179 E-score. ACATACCC was tested, and the binding signal was 0.17 ± 0.00441 E-score. Work on CCCCTCTA yielded a binding signal of 0.2508 ± 0.000354 E-score. For CACACTCC, the binding signal was 0.291 ± 0.0144 E-score. ACCCGGCT showed a binding signal of 0.202 ± 0.0126 E-score. CCGTGTAC was tested, and the binding signal was 0.4382 ± 0.00199 E-score. AGACCCCT showed a binding signal of 0.155 ± 0.0162 E-score. Sequence GCAGCACC has a binding signal of 0.219 ± 0.0401 E-score. With ACACAGGG the binding signal was 0.158 ± 0.0633 E-score. ATGCACCA was tested, and the binding signal was 0.165 ± 0.000877 E-score. With AGGTGCGG the binding signal was 0.187 ± 0.0153 E-score. Sequence ACACGCGG has a binding signal of 0.402 ± 0.00628 E-score. For CGAATCCG, the binding signal was 0.166 ± 0.0303 E-score. CCGGTATA showed a binding signal of 0.183 ± 0.0142 E-score. ACACTCTC gave a binding signal of 0.3915 ± 0.00342 E-score. Sequence GTGTTCCA has a binding signal of 0.361 ± 0.00459 E-score. In the case of GTCTAACA, the binding signal is reported as 0.204 ± 0.0271 E-score. TAGTAGCA gave a binding signal of 0.159 ± 0.00204 E-score. With ATCTTACA the binding signal was 0.262 ± 0.0268 E-score. Work on CGGTGTCC yielded a binding signal of 0.489 ± 0.00456 E-score. CACACACA showed a binding signal of 0.184 ± 0.063 E-score. CACGGTGG was tested, and the binding signal was 0.26 ± 0.0142 E-score. AAAGTGTA showed a binding signal of 0.36 ± 0.0454 E-score. Sequence ATGACCCG has a binding signal of 0.2 ± 0.00637 E-score. For ATTCACAC, the binding signal was 0.348 ± 0.0127 E-score. Work on CGTACACA yielded a binding signal of 0.268 ± 0.0421 E-score. In the case of ATTTACAC, the binding signal is reported as 0.451 ± 0.0245 E-score. CACGTACG showed a binding signal of 0.167 ± 0.0161 E-score. In the case of CACGCCTG, the binding signal is reported as 0.202 ± 0.0125 E-score. Sequence GCGATCCC has a binding signal of 0.182 ± 0.0137 E-score. Work on CGACAACA yielded a binding signal of 0.245 ± 0.0238 E-score. CTTGCACC showed a binding signal of 0.166 ± 0.00933 E-score. ACACATGG was tested, and the binding signal was 0.185 ± 0.0286 E-score. Sequence AACCCGGG has a binding signal of 0.244 ± 0.0275 E-score. AAGGGGTA gave a binding signal of 0.2871 ± 0.000587 E-score. CGCCCGAC gave a binding signal of 0.184 ± 0.0127 E-score. In the case of CGGTGCGC, the binding signal is reported as 0.221 ± 0.0195 E-score. Work on ATGTAACA yielded a binding signal of 0.2716 ± 0.000905 E-score. In the case of ACTATCGA, the binding signal is reported as 0.156 ± 0.0186 E-score. Sequence ACTCTGAC has a binding signal of 0.172 ± 0.00272 E-score. Work on TGTCTAAA yielded a binding signal of 0.199 ± 0.0261 E-score. CCCTTCTA was tested, and the binding signal was 0.177 ± 0.0196 E-score. ACGGACAC gave a binding signal of 0.41 ± 0.0174 E-score. CATCTGAC showed a binding signal of 0.236 ± 0.0527 E-score. CTTGACCC was tested, and the binding signal was 0.201 ± 0.00951 E-score. Sequence GTGTATCA has a binding signal of 0.392 ± 0.0104 E-score. Work on GGTGCCAC yielded a binding signal of 0.195 ± 0.0196 E-score. Work on ACTGACCC yielded a binding signal of 0.213 ± 0.011 E-score. GACACGGA gave a binding signal of 0.418 ± 0.0309 E-score. CCGTGTTC showed a binding signal of 0.384 ± 0.0141 E-score. TGTCCTAA gave a binding signal of 0.241 ± 0.0454 E-score. For CCTGAACA, the binding signal was 0.254 ± 0.00385 E-score. With ATCACCCC the binding signal was 0.204 ± 0.0194 E-score. Work on GAGACCCC yielded a binding signal of 0.225 ± 0.0263 E-score. GTGTATAA showed a binding signal of 0.376 ± 0.0114 E-score. AGGTGTGC was tested, and the binding signal was 0.322 ± 0.019 E-score. For AGGTGTCG, the binding signal was 0.4794 ± 0.00471 E-score. ACTCCGGG gave a binding signal of 0.2895 ± 0.00256 E-score. With CCCTAGCA the binding signal was 0.17 ± 0.00574 E-score. ATAGCACG showed a binding signal of 0.157 ± 0.0235 E-score. GCCACACC was tested, and the binding signal was 0.367 ± 0.0389 E-score. CGGTGATC gave a binding signal of 0.163 ± 0.0497 E-score. AACCCCAT showed a binding signal of 0.169 ± 0.00626 E-score. CCCGTGTA gave a binding signal of 0.453 ± 0.00915 E-score. In the case of CACGGACA, the binding signal is reported as 0.298 ± 0.0109 E-score. GGTGTAGA gave a binding signal of 0.4728 ± 0.00114 E-score. Work on CCCGCACC yielded a binding signal of 0.197 ± 0.0395 E-score. In the case of ACGGGTGC, the binding signal is reported as 0.237 ± 0.00406 E-score. GAGATGTA gave a binding signal of 0.1954 ± 0.000318 E-score. In the case of GAATACAC, the binding signal is reported as 0.408 ± 0.0236 E-score. TACGTACA showed a binding signal of 0.18 ± 0.0207 E-score. In the case of GGTATCTA, the binding signal is reported as 0.216 ± 0.0361 E-score. For AGTGTCGG, the binding signal was 0.4212 ± 0.00372 E-score. ACGACTCC was tested, and the binding signal was 0.309 ± 0.0346 E-score. For AGTGACTC, the binding signal was 0.193 ± 0.0365 E-score. For GTGTGCCA, the binding signal was 0.242 ± 0.0264 E-score. In the case of GACCCGGA, the binding signal is reported as 0.184 ± 0.0271 E-score. Sequence TGTCGACA has a binding signal of 0.25 ± 0.0489 E-score. CGTGACCC gave a binding signal of 0.211 ± 0.0247 E-score. For GGACACCA, the binding signal was 0.4831 ± 0.00245 E-score. Sequence CCCTCCCA has a binding signal of 0.176 ± 0.0422 E-score. Work on CCCGCGTC yielded a binding signal of 0.193 ± 0.0507 E-score. CTGTGTTC was tested, and the binding signal was 0.175 ± 0.0413 E-score. Work on CTAAACAC yielded a binding signal of 0.364 ± 0.00812 E-score. For ACGCCACT, the binding signal was 0.159 ± 0.00951 E-score. With GTGCACCA the binding signal was 0.246 ± 0.0146 E-score. For CCCTCACG, the binding signal was 0.165 ± 0.0328 E-score. AACACGGC was tested, and the binding signal was 0.35 ± 0.00429 E-score. Sequence AGTGTCGA has a binding signal of 0.408 ± 0.0268 E-score. For ATAGTATA, the binding signal was 0.175 ± 0.0632 E-score.
